# Sampled rows, rich in hits. Any-hit rate of the full collection: about 21%.
# Sm TGR block = S. mansoni TGR enzyme inhibition | Q962Y6 | 360,000 tested, 3% active | purified TGR, DTNB reduction, TNB absorbance 405 nm | Potency, µM (titrated, usually from 114 µM), for inactives: at the top dose activity change, negative = inhibition, usual class: inhibitors; further: potency means the concentration at half of the fitted maximal effect; on the % scale 0 is the no-effect control and ±100 the full control effect; nearly all actives have a fitted effect of over 60% in size
#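 First, TGR (20 nM dispensed) and NADPH were mixed with compound. Second, a 15 min room-temperature incubation followed. Third, further NADPH and then DTNB were added to start the reaction. Finally, TNB absorbance was monitored kinetically.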
# Pf growth 48h = P. falciparum growth inhibition at 48 hours (one generation). P. falciparum luciferase growth in erythrocytes, 48 h. Potency, µM (top dose mostly 28.7 µM), inactives show top-dose activity change, negative = inhibition, usual class: inhibitors. 310,000 tested, 5.9% active; further: potency means the concentration at half of the fitted maximal effect; on the % scale 0 is the no-effect control and ±100 the full control effect
#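 Luminescence readout; reporter = integrated firefly luciferase in P. falciparum. RBC culture at 2% hematocrit, 0.1% parasitemia final, 37 C/5% CO2; decreased signal taken as growth inhibition.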
# CHX counter = counter-screen hit for Shiga toxin inhibitors, cycloheximide | AID 2314 | 300,000 tested, 12% active | cell reporter, cycloheximide protein synthesis inhibition counterscreen | max response, %; in the data active means max response mostly above about 13%, no sharp cut-off; inactive means mostly below about 14%; further: read at 38.3 µM for the half of the compounds with a filed dose; 0% is about no effect
# Pf growth 96h = inhibits malaria parasite growth, 96 h. AID 504834. P. falciparum luciferase reporter growth, 96 h. Potency, µM (top dose mostly 28.7 µM), for inactives: at the top dose activity change, negative = inhibition, usual class: inhibitors. 320,000 tested, 6.9% active; further: potency means the concentration at half of the fitted maximal effect; on the % scale 0 is the no-effect control and ±100 the full control effect
#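 Readout is luminescence from an integrated firefly luciferase in P. falciparum. Red cells, 2% hematocrit and 0.05% parasitemia final, were cultured with compound through two parasite generations (96 hours) at 37 C, 5% CO2.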
# Shiga toxin inh = blocks Shiga toxin action in Vero cells; Vero cells, Shiga toxin protein synthesis inhibition reporter; inhibition, % at 38.7 µM; 290,000 tested, 9.2% active; in the data active means inhibition mostly above about 28%, no sharp cut-off; inactive means mostly below about 43%; further: 0% is about no effect
# NS1 function inh = inhibitors of influenza NS1 protein function | Potency, µM (doses to about 46.1 µM), for inactives: at the highest dose activity, positive = more growth | AID 2326 | 270,000 tested, 0.4% active; calls by dose curve; further: potency means the concentration at half of the fitted maximal effect; actives are rising curves; nearly all actives have a fitted effect of over 50% in size
#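 In this qHTS, NS1 from influenza A is expressed in budding yeast, where it slows growth. Cells are switched from glucose to 2% galactose medium (pH 6.0, -URA), treated with compound, and growth recovery is read at OD600.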
# * hit, by the source's call; ? = inconclusive; nt = no result shown; [ ] = another dose, or the depositor's remark. Unless noted, the call rests on the fitted dose curve; in most records, active means well fitted curve in the direction sought with a large enough effect; inconclusive means small, poorly fitted or top-dose-only effect, or another doubt; inactive means no such curve, though single readings can be large; an effect the other way counts as inactive or inconclusive.
SMILES,Sm TGR block,Pf growth 48h,CHX counter,Pf growth 96h,Shiga toxin inh,NS1 function inh
CC(=O)c1nn(-c2ccccc2)cc1C(=O)c1ccc(Br)cc1,0.8%,-2.2%,-7.4,-0.4%,-13.0,3.7%
CCOC(=O)c1c(C)oc2ncnc(N3CCN(c4ccccc4)CC3)c12,-3.2%,nt,nt,nt,nt,nt
Cc1cc(/C=C(\C#N)C(=O)NCc2ccco2)c(C)[nH]1,?,81.5%,11.5,45.7%,9.3,5.6%[9.22 µM]
C=CCN(c1ccccc1OC)S(=O)(=O)c1cccc(C(=O)NCc2cccs2)c1,-12.1%,11.7µM*,nt,11.7µM*,nt,nt
O=C(CSc1ccc(Br)cc1)NC1CCS(=O)(=O)C1 (stereo unspecified),-16.4%,9.1%,nt,3.0%,nt,nt
COc1cc(CNC2CCCCCC2)cc(OC)c1OC,8.4%,?,2.7,6.0%,-8.1,9.5%
CCCCn1c(N)c(N(CC)C(=O)c2cccc(OC)c2)c(=O)[nH]c1=O,11.3%,10.5%,-4.5,-11.8%,-6.7,6.3%
CCOC(=O)c1c(S(=O)(=O)N2CCC(C(=O)NCc3cccc(C)c3)CC2)c(C)n(C)c1C,-8.3%,nt,nt,nt,nt,nt
O=C(Nc1ccc(F)cc1F)c1cc(-c2ccc(Cl)cc2)on1,-3.6%,nt,nt,nt,nt,nt
O=C(Oc1cccc([N+](=O)[O-])c1)c1cc(-c2ccccc2)nc2ccccc12,9.0%,29.3%,-0.6,?,-3.8,3.9%
CCN1C(=O)[C@H]2[C@@H](c3ccc(-c4cccc(Cl)c4)cc3)N[C@@](Cc3ccccc3)(C(=O)OC)[C@H]2C1=O,?,4.65µM*,nt,4.65µM*,nt,nt
CCc1ccc(N2C(=O)NC(=O)/C(=C/c3cccn3CCOc3ccc(C(C)CC)cc3)C2=O)cc1 (stereo unspecified),-30.0%,63.5%,76.7*,144.3%,120.8*,-7.7%
COc1ccc(/C=C/c2c([N+](=O)[O-])c(=O)n(C)c(=O)n2C)c(OC)c1,1.1%,?,2.6,2.4%,2.9,nt
N#Cc1ccc(-c2cccs2)nc1SCc1c(F)cccc1Cl,-1.2%,nt,nt,nt,nt,nt
CC(C)(C)c1ccc(O)c(CN2CCN(c3ccccc3)CC2)c1,24.8%,2.08µM*,-1.3,1.1%,-25.8,1.4%
CCOC(=O)C1CCCN(C(=O)c2ccccc2NC(=O)C2=C(C)OCCS2)C1 (stereo unspecified),-1.8%,?,5.3,4.15µM*,-13.5,1.9%
CCCCn1nc(C(=O)Nc2c(C)n(C)n(-c3ccccc3)c2=O)c2ccccc2c1=O,-11.3%,?,nt,14.7µM*,nt,nt
Cc1nnc2n(-c3ccccc3)c(=O)c3c4c(sc3n12)COC(C)(C)C4,0.0%,7.3%,-2.7,11.4%,-5.8,6.8%
Cc1cccn2c(=O)c3cc(C(=O)Nc4ccc(Cl)c(Cl)c4)sc3nc12,10.0%,nt,nt,nt,nt,nt
Cc1ccc(-c2cc(-c3ccccc3)cc(-c3ccccc3)[n+]2-c2ccccc2C(=O)O)cc1,1.9%,10.4µM*,nt,2.94µM*,nt,nt
CC(=O)Nc1ccc(S(=O)(=O)n2nc(C)cc2C)cc1,3.5%,-3.0%,-0.2,0.928µM*,-13.2,-4.2%
CCOCCCNc1ncnc2c1[nH]c1ccccc12,9.6%,10.4µM*,12.5*,?,-1.8,-27.5%
COc1ccc(-c2noc(CSc3ccccc3)n2)cc1OC,4.7%,48.6%,39.4*,33.1%,66.5*,-11.7%
O=C(O)C1CC(c2ccccc2)=NO1 (stereo unspecified),-4.5%,10.3%,-0.9,nt,-6.7,2.7%
COc1ccc(NC(=O)C2CCN(S(=O)(=O)c3cn(C)cn3)CC2)cc1Cl,8.0%,nt,nt,nt,nt,nt
SMILES,Sm TGR block,Pf growth 48h,CHX counter,Pf growth 96h,Shiga toxin inh,NS1 function inh
O=C(NC1(C(F)(F)F)OCCO1)c1ccc(F)cc1,nt,-4.1%,-1.2,10.2%,9.2,-0.7%
CN(C)S(=O)(=O)c1cccc(NC(=S)Nc2cccc3cnccc23)c1,10µM*,6.57µM*,7.5,3.7µM*,17.2,-6.8%
CCOc1cc(C(=O)O)cc(Cl)c1OCC#N,-8.3%,6.5%,-1.4,7.38µM*,0.4,-1.7%
O=C(c1cnn2c1NC(c1ccc(Br)cc1)CC2C(F)(F)F)N1CCN(C23CC4CC(CC(C4)C2)C3)CC1 (stereo unspecified),-15.4%,3.7µM*,-3.7,8.28µM*,-2.8,8.9%
COc1nn(-c2ccccc2)c(=O)c(Cl)c1Cl,22.4µM*,-34.7%,1.1,?,12.5,-29.1%
Cc1ccc(S(=O)(=O)NC2CC2)cc1,-2.7%,18.6%,3.3,-19.4%,-7.2,10.1%
Cc1ccccc1OCCCn1c(CCNC(=O)C2CCCCC2)nc2ccccc21,-9.7%,nt,7.2,nt,29.4,nt
Cc1oc(-c2cccs2)nc1CN1CCC(c2ccccc2)CC1,-22.2%,?,-2.8,6.4%,-5.1,-2.2%
CCCCCc1c(O)nc(SCC(=O)NCC2CCCO2)[nH]c1=O (stereo unspecified),-3.6%,3.8%,-2.8,0.465µM*,-5.5,1.2%
Cc1ccc(S(=O)(=O)N2CCN(c3nc(C)c4c(c3C#N)CC(C)(C)OC4)CC2)cc1,0.0%,6.57µM*,-3.8,-21.6%,-21.7,9.3%
Cc1cc(=O)oc2cc(NC(=S)NCc3cccnc3)ccc12,39.8µM*,-12.6%,11.3,?,-4.5,3.2%
CCCc1nnc(NC(=O)Cn2cnc3ccccc3c2=O)s1,-9.3%,33.1%,-3.5,26.7%,-3.6,-3.7%
CCC(=O)c1ccc(N2CCN(C(=O)c3ccccc3Br)CC2)c(F)c1,nt,-1.3%,-2.3,-11.2%,-10.8,-1.8%
CC(C)(C)c1ccc(C(=O)NNC(=O)CCC(=O)Nc2ccccc2)cc1,-22.3%,149.8%,19.3*,224.5%,41.2,14.2%
COc1cc(O)c(C(CCN2CCN(c3ccccc3)CC2)c2ccc(N(C)C)cc2)c(OC)c1 (stereo unspecified),5.2%,0.828µM*,-2.8,0.657µM*,26.7,-18.4%
Cc1cc(NC(=O)c2coc(=O)c(Br)c2)ccc1C(C)C,-0.6%,?,95.4*,?,108.3*,-6.7%
Cc1ccccc1NC(=O)N(C(C)C)C(C)C,2.0%,nt,-3.8,9.28µM*,-15.5,1.4%
COc1cccc(C(=O)OC(C)CN2CCCC2)c1 (stereo unspecified),-15.5%,-4.1%,-3.1,4.15µM*,-12.8,-6.2%
CCOC(=O)c1ccccc1NC(=O)CN(c1ccccc1)S(=O)(=O)N(C)C,4.8%,3.29µM*,11.1,nt,19.2,-37.2%
Nc1ccn(Cc2ccccc2)n1,-13.9%,-1.3%,4.4,?,-16.4,nt
COc1ccc(N(CC(=O)Nc2cc(OC)c(OC)cc2C(=O)O)S(=O)(=O)c2c(C)noc2C)cc1,3.5%,-12.6%,9.0,?,1.0,17.2%
O=C(Cc1ccc(S(=O)(=O)N2CCOCC2)s1)Oc1ccc(F)cc1,12.4%,2.5%,nt,58.4%,nt,nt
CC(C)(C)NC(=O)C(=O)N/N=C/c1cccs1,5.7%,86.3%,37.3*,109.1%,67.4*,9.1%
CCN(CC)C(=O)NC1CCCCCCC1,15.3%,16.4%,-1.7,-6.1%[5.75 µM],-19.6,-7.9%
Cc1ccn2cc(-c3cc4ccccc4oc3=O)nc2c1,?,249.0%,43.9*,8.1%,75.9*,-4.8%
Cc1ccc(-c2nn3c(C)nnc3c3ccccc23)cc1S(=O)(=O)NCCO,5.0%,-18.4%,-1.0,26.8%,5.7,4.5%
COc1ccccc1NC(=O)c1ccc(NC(=O)CN(C)Cc2ccccc2F)cc1,-22.1%,450.2%,8.3,-7.1%,-2.4,nt
